PubChem BioAssay AID1159580 (chemical genetic matrix, 2015)
The campaign covered roughly 5,500 compounds. About 2,000 (36%) were called active. About 18% were inconclusive and are not listed. No stated cut-off is given here; in the data, active means normalized growth mostly below about 0.91 (no sharp cut-off); inconclusive means no clear call, values can overlap the other calls; inactive means mostly above about 0.92. Some of the results follow.

Assay: chemical genetic growth profiling, strain panel (AID 1159580);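 further: tested at 20 µM; growth read once vehicle control cultures reached saturation at 30 °C; 1 = growth at the plate median or of vehicle wells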
Details: growth OD

Measured: normalized growth

O=C1CC(c2ccc(O)cc2)Oc2ccccc21 (stereo unspecified)
inactive: S. cerevisiae deletion strains, locus YBR021W, strain FUR4, stronger effect = lower value 0.896 | S. cerevisiae deletion strains, locus YBR229C, strain ROT2, stronger effect = lower value 0.918 | S. cerevisiae deletion strains, locus YDL185W, strain tfp1, stronger effect = lower value 0.907 | S. cerevisiae deletion strains, locus YDR150W, strain NUM1, stronger effect = lower value 0.919 | S. cerevisiae deletion strains, locus YGL078C, strain dbp3, stronger effect = lower value 0.944 | S. cerevisiae deletion strains, locus YHR200W, strain rpn10, stronger effect = lower value 0.924 | S. cerevisiae deletion strains, locus YIL073C, strain SPO22, stronger effect = lower value 0.786 | S. cerevisiae deletion strains, locus YIL125W, strain kgd1, stronger effect = lower value 0.94 | S. cerevisiae deletion strains, locus YKL009W, strain mrt4, stronger effect = lower value 0.976 | S. cerevisiae deletion strains, locus YLR102C, strain apc9, stronger effect = lower value 0.928 | S. cerevisiae deletion strains, locus YLR371W, strain rom2, stronger effect = lower value 0.927 | S. cerevisiae deletion strains, locus YNL128W, strain TEP1, stronger effect = lower value 0.923 | S. cerevisiae deletion strains, locus YNR052C, strain pop2, stronger effect = lower value 0.92 | S. cerevisiae deletion strains, locus YOL012C, strain htz1 0.38 | S. cerevisiae deletion strains, locus YOR061W, strain CKA2, stronger effect = lower value 0.931 | S. cerevisiae deletion strains, locus YOR069W, strain VPS5, stronger effect = lower value 0.946 | S. cerevisiae deletion strains, locus YPL241C, strain CIN2, stronger effect = lower value 0.935 | S. cerevisiae deletion strains, locus YPR141C, strain kar3, stronger effect = lower value 0.923 | S. cerevisiae deletion strains, locus YPR167C, strain met16, stronger effect = lower value 0.93
active: S. cerevisiae deletion strains, locus YAL013W, strain DEP1, stronger effect = lower value 0.894 | S. cerevisiae deletion strains, locus YCL029C, strain bik1, stronger effect = lower value 0.858 | S. cerevisiae deletion strains, locus YDL035C, strain GPR1, stronger effect = lower value 0.844 | S. cerevisiae deletion strains, locus YDL074C, strain BRE1, stronger effect = lower value 0.632 | S. cerevisiae deletion strains, locus YDL101C, strain DUN1, stronger effect = lower value 0.862 | S. cerevisiae deletion strains, locus YDL134C, strain PPH21, stronger effect = lower value 0.798 | S. cerevisiae deletion strains, locus YDL192W, strain arf1, stronger effect = lower value 0.818 | S. cerevisiae deletion strains, locus YDR101C, strain arx1, stronger effect = lower value 0.865 | S. cerevisiae deletion strains, locus YDR162C, strain NBP2, stronger effect = lower value 0.489 | S. cerevisiae deletion strains, locus YDR318W, strain mcm21, stronger effect = lower value 0.746 | S. cerevisiae deletion strains, locus YDR388W, stronger effect = lower value 0.897 | S. cerevisiae deletion strains, locus YDR502C, strain sam2, stronger effect = lower value 0.815 | S. cerevisiae deletion strains, locus YEL061C, strain CIN8, stronger effect = lower value 0.879 | S. cerevisiae deletion strains, locus YER110C, stronger effect = lower value 0.855 | S. cerevisiae deletion strains, locus YER155C, strain BEM2, stronger effect = lower value 0.769 | S. cerevisiae deletion strains, locus YER167W, strain BCK2, stronger effect = lower value 0.687 | S. cerevisiae deletion strains, locus YGL086W, strain mad1, stronger effect = lower value 0.848 | S. cerevisiae deletion strains, locus YGL248W, strain PDE1, stronger effect = lower value 0.795 | S. cerevisiae deletion strains, locus YGR078C, strain PAC10, stronger effect = lower value 0.694 | S. cerevisiae deletion strains, locus YGR135W, strain pre9, stronger effect = lower value 0.787 | S. cerevisiae deletion strains, locus YGR229C, strain SMI1, stronger effect = lower value 0.538 | S. cerevisiae deletion strains, locus YGR252W, strain gcn5, stronger effect = lower value 0.718 | S. cerevisiae deletion strains, locus YHR030C, strain SLT2, stronger effect = lower value 0.704 | S. cerevisiae deletion strains, locus YHR079C, strain IRE1 (second series), stronger effect = lower value 0.8 | S. cerevisiae deletion strains, locus YHR094C, strain hxt1, stronger effect = lower value 0.917 | S. cerevisiae deletion strains, locus YHR129C, strain ARP1, stronger effect = lower value 0.795 | S. cerevisiae deletion strains, locus YIL066C, strain RNR3, stronger effect = lower value 0.851 | S. cerevisiae deletion strains, locus YIR030C, strain dcg1, stronger effect = lower value 0.86 | S. cerevisiae deletion strains, locus YJL095W, strain BCK1, stronger effect = lower value 0.386 | S. cerevisiae deletion strains, locus YJL134W, strain LCB3, stronger effect = lower value 0.919 | S. cerevisiae deletion strains, locus YJL168C, strain set2, stronger effect = lower value 0.926 | S. cerevisiae deletion strains, locus YJL187C, strain SWE1 (second series), stronger effect = lower value 0.817 | S. cerevisiae deletion strains, locus YJR043C, strain POL32, stronger effect = lower value 0.76 | S. cerevisiae deletion strains, locus YJR075W, strain HOC1, stronger effect = lower value 0.755 | S. cerevisiae deletion strains, locus YKL068W, stronger effect = lower value 0.924 | S. cerevisiae deletion strains, locus YKL085W, strain MDH1 (second series), stronger effect = lower value 0.923 | S. cerevisiae deletion strains, locus YKL085W, strain MDH1, stronger effect = lower value 0.923 | S. cerevisiae deletion strains, locus YKL190W, strain CNB1, stronger effect = lower value 0.874 | S. cerevisiae deletion strains, locus YKR001C, strain vps1, stronger effect = lower value 0.598 | S. cerevisiae deletion strains, locus YLR039C, strain RIC1, stronger effect = lower value 0.479 | S. cerevisiae deletion strains, locus YLR058C, strain SHM2, stronger effect = lower value 0.829 | S. cerevisiae deletion strains, locus YLR262C, strain YPT6, stronger effect = lower value 0.498 | S. cerevisiae deletion strains, locus YLR268W, strain sec22, stronger effect = lower value 0.784 | S. cerevisiae deletion strains, locus YLR330W, strain CHS5, stronger effect = lower value 0.82 | S. cerevisiae deletion strains, locus YLR342W, strain FKS1 (second series), stronger effect = lower value 0.563 | S. cerevisiae deletion strains, locus YLR418C, strain cdc73, stronger effect = lower value 0.471 | S. cerevisiae deletion strains, locus YML016C, strain PPZ1, stronger effect = lower value 0.905 | S. cerevisiae deletion strains, locus YML032C, strain rad52, stronger effect = lower value 0.696 | S. cerevisiae deletion strains, locus YML124C, strain tub3, stronger effect = lower value 0.918 | S. cerevisiae deletion strains, locus YMR078C, strain ctf18, stronger effect = lower value 0.808 | S. cerevisiae deletion strains, locus YMR223W, strain ubp8, stronger effect = lower value 0.807 | S. cerevisiae deletion strains, locus YMR263W, strain SAP30, stronger effect = lower value 0.823 | S. cerevisiae deletion strains, locus YMR307W, strain GAS1, stronger effect = lower value 0.56 | S. cerevisiae deletion strains, locus YNL067W, strain RPL9B, stronger effect = lower value 0.81 | S. cerevisiae deletion strains, locus YNL153C, strain GIM3, stronger effect = lower value 0.837 | S. cerevisiae deletion strains, locus YNL233W, strain BNI4, stronger effect = lower value 0.73 | S. cerevisiae deletion strains, locus YNL250W, strain rad50, stronger effect = lower value 0.876 | S. cerevisiae deletion strains, locus YNL271C, strain bni1, stronger effect = lower value 0.915 | S. cerevisiae deletion strains, locus YNL298W, strain CLA4, stronger effect = lower value 0.903 | S. cerevisiae deletion strains, locus YNL307C, strain MCK1, stronger effect = lower value 0.176 | S. cerevisiae deletion strains, locus YNL322C, strain KRE1, stronger effect = lower value 0.9 | S. cerevisiae deletion strains, locus YOL006C, strain TOP1, stronger effect = lower value 0.462 | S. cerevisiae deletion strains, locus YOL147C, strain pex11, stronger effect = lower value 0.662 | S. cerevisiae deletion strains, locus YOR136W, strain idh2, stronger effect = lower value 0.92 | S. cerevisiae deletion strains, locus YOR144C, strain elg1, stronger effect = lower value 0.911 | S. cerevisiae deletion strains, locus YOR184W, strain ser1, stronger effect = lower value 0.465 | S. cerevisiae deletion strains, locus YOR316C, strain cot1, stronger effect = lower value 0.916 | S. cerevisiae deletion strains, locus YPL055C, strain LGE1, stronger effect = lower value 0.712 | S. cerevisiae deletion strains, locus YPR119W, strain clb2, stronger effect = lower value 0.89 | S. cerevisiae deletion strains, locus YPR163C, strain tif3, stronger effect = lower value 0.451 | S. cerevisiae deletion strains, strain wtn01, stronger effect = lower value 0.807 | S. cerevisiae strains, strain wild type, stronger effect = lower value 0.838
